# Test results reported in PubChem BioAssay AID1739 (National Center for Advancing Translational Sciences (NCATS), 2009).
# Results filed as inconclusive are left out. Where a call stands in place of a potency, no number is given. Active and inactive are the calls of the source. Calls follow the shape of the dose curve; as a rule, active = well fitted inhibition curve with a large enough effect; inconclusive = small, poorly fitted or top-dose-only effect; inactive = flat fitted curve, though single readings scatter.
# Test: Counterscreen Assay for Enhancers of SMN2 Splice Variant Expression: Modulation of SMN1 Expression
# Conditions: HEK293 SMN1-luciferase reporter, luminescence, 30-36 h; series mostly up to 22.8 µM
# Excerpt: NIH Chemical Genomics Center [NCGC] NIH Molecular Libraries Probe Production centers Network [MLPCN] MLPCN Grant: R03 MH084179-01 Assay Submitter (PI): Elliot Androphy NCGC Assay Overview: Spinal muscular atrophy (SMA) is caused by insufficient levels of the survival motor neuron protein SMN. The SMN locus on chromosome 5q13 contains two inverted copies of SMN called SMN1 and SMN2 which are 99% identical at the amino acid level. SMN1 is a fully functional protein and SMN2 skips exon 7 90% of the time. Skipping of exon 7 produces non-functional protein product. 10% of the SMN2 protein includes exon 7 and is fully functional. In the SMA disease state, mutations in the SMN1 locus are the cause of the disease state. Because only 10% of SMN2 is of the fully functional form, it is not sufficient to overcome the deficiency produced by the loss of the SMN1 product. A therapy that either increase the amount of SMN2 product made or to increase the inclusion of exon 7 has been proposed for the treatment of SMA. We have designed an assay to identify small molecules that can increase the amount of functional SMN2 product by appending a luciferase reporter gene after the native SMN2 gene, such that inclusion of exon 7 in the expressed product places the luciferase sequence in frame, thus generating functional luciferase enzyme. As a counterscreen for nonspecific modulators of expression, we have run compounds through a similar assay that measures expression of an SMN1-luciferase chimera.
# NCGC Assay Protocol Summary: This screen utilizes a luciferase reporter gene assay, combining the promoter with the major portion of the native SMN1 cDNA (exons 1 -7, intron 8 , exon 8 fused to luciferase) stably expressed in HEK293 cells. Compounds that increase luciferase signal presumably enhance expression of the functional SMN1 splice variant. Passaging media contained DMEM w/ glutamax (+phenol red) 10% FCS, 1x pen/strep, 200 ug/ml hygro, 1x sodium pyruvate. Assay media contained DMEM w/ glutamax (-phenol red) 10% FCS, 1x pen strep, 1x pyruvate Sequence, Parameter, Value, Description (1) Cells, 5 uL, 2000 cells/well, 1536 TC treated White solid bottom plate (2) Time, 10-12 hours, 37C 5% CO2 (3) Compound, 23 nl, MLSMR Library (4) Control Compound, 23 nL, Sodium butyrate st 4.5mM (final) conc (5) Time, 30-36 hours, 37C 5% CO2 (6) Reagent, 3 ul, One Glo (TM) from Promega (7) Time, 5-15 minutes, Room temp (8) Detector, Viewlux: luminescent read, 60 second integration, high speed 2x binning Keywords: Spinal muscular atrophy, SMA, SMN2, high throughput screening, MLSMR, MLPCN, NIH Roadmap, qHTS and NCGC
row,SMILES,Potency
1,Nc1ccccc1-c1nnn(CC(=O)N2CCCc3ccccc32)n1,inactive
2,O=C(Nc1ccc([N+](=O)[O-])cc1Cl)c1cc(Cl)ccc1O,0.708 µM (active)
3,Clc1nc(NCC2CCCO2)c2[nH]cnc2n1 (stereo not given),inactive
4,Clc1ccc(-c2nnc(-c3ccccc3)nc2N2CCSCC2)cc1,inactive
5,COC(=O)C1=C(C)NC(=O)/C1=C\c1cc(C)n(-c2ccccc2F)c1C,inactive
6,FC(F)(F)c1cccc(-c2nnc(-c3ccccc3)c(N3CCOCC3)n2)c1,inactive
7,Cn1c(C(=O)NCc2cccs2)cc2oc3ccccc3c21,3.16 µM (active)
8,FC(F)C(F)(F)C1=CC(c2cccs2)=NCCN1,inactive
9,c1ccc(-c2nnc(-c3ccccc3)c(-c3c[nH]c4ccccc34)n2)cc1,inactive
10,O=C(Cc1c(F)cccc1Cl)N1CCN(C(=O)c2ccco2)CC1,inactive
11,Clc1ccc(-c2nnc(-c3ccc(Br)cc3)c(N3CCSCC3)n2)cc1,inactive
12,CCCCOC(C)n1cc(F)c(=O)[nH]c1=O (stereo not given),inactive
13,O=S(=O)(NC1CCCc2ccccc21)c1cnc[nH]1 (stereo not given),inactive
14,COc1nc(-c2ccc(Cl)cc2)nnc1C,inactive
15,c1coc(CNc2ncnc3nc[nH]c23)c1,inactive
16,Cc1ccc(-c2nnc(-c3ccccc3)c(N3CCOCC3)n2)cc1,inactive
17,CN(C)CCCN(C(=O)c1cccs1)c1nc(-c2ccccc2)cs1,inactive
18,Cc1ccc(-c2nnc(-c3ccccc3)c(-c3ccccc3)n2)cc1,inactive
19,O=C(NCCc1cn2ccsc2n1)c1cccs1,inactive
20,CCCSc1nnc(Sc2nnnn2-c2ccccc2)s1,7.08 µM (active)

row,SMILES,Potency
1,O=[N+]([O-])c1ccc(-c2nnc(-c3ccccc3)c(N3CCOCC3)n2)cc1,inactive
2,CC(/C=C/C(=O)NO)=C\[C@@H](C)C(=O)c1ccc(N(C)C)cc1,7.94 µM (active)
3,O=C(O)c1cccc(COc2ccc(CO)cc2Cl)c1,3.16 µM (active)
4,COc1ccc(CNC(=O)c2ccc(C(C)C)cc2)cc1,inactive
5,Fc1ccc(Oc2nc(-c3ccccc3)nnc2C(F)(F)F)cc1,inactive
6,CCC1=Nc2ccccc2-c2nnc(SC)nc2O1,inactive
7,Brc1nc2ncnc(NCc3ccco3)c2[nH]1,inactive
8,COc1cccc(NC(=O)CSc2nc3ccccc3nc2N2CCOCC2)c1,5.01 µM (active)
9,Brc1ccc(-c2nnc(-c3ccccc3)c(N3CCSCC3)n2)cc1,inactive
10,CN(Cc1ccccc1)Cc1c(F)cccc1F,inactive
11,O=c1[nH]c(=O)n(C2CCCO2)cc1Br (stereo not given),inactive
12,Nn1c(SCC(=O)NCCC2=CCCCC2)nnc1C1CCCCC1,inactive
13,CCCc1sc(N2CCCC(C(N)=O)C2)nc1-c1ccccc1 (stereo not given),inactive
14,COc1ccc(OC)c(-c2csc(N3CCC(c4ccccc4)CC3)n2)c1,inactive
15,COc1nc(-c2ccccc2)nnc1-c1ccccc1,inactive
16,COCCCN1C(=O)C(=O)/C(=C(/O)c2ccc3c(c2)CC(C)O3)C1c1cccnc1 (stereo not given),inactive
17,O=C(Nc1nc(-c2ccc3ccccc3c2)cs1)C1CCN(S(=O)(=O)c2cccs2)CC1,inactive
18,CCOC(=O)c1c(-c2cccc(C)c2)csc1NC(=O)c1c(-c2ccccc2)noc1C,0.355 µM (active)
19,Cc1ccc(C2c3c(oc4ccccc4c3=O)C(=O)N2CCCN2CCOCC2)o1 (stereo not given),inactive
20,Clc1ccc(-c2nnc(-c3ccccc3)c(N3CCSCC3)n2)cc1,inactive
